S2 tox = reduces viability in counter-screen for ATXN expression inhibitors. S2 cells (HEK-293 line with an ATXN2-luciferase reporter) viability, CellTiter-Fluor protease fluorescence, 24 h. Potency, µM (top dose mostly 56.7 µM), hits mostly cytotoxic. 400,000 tested, 0.49% active; further: nearly all actives have a fitted effect of over 40% in size
ATXN2 expr inh = reduces ATXN2 reporter expression in HEK-293 cells; HEK-293 ATXN2-luciferase reporter, luminescence, 24 h; Potency, µM (doses to about 57 µM), hits mostly inhibitors; 360,000 tested, 0.72% active; further: nearly all actives have a fitted effect of over 55% in size
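ATXN2-luciferase reporter cells (luciferase flanked by upstream and downstream ATXN2 gene portions) were treated 24 h at 37 °C with compounds at up to 57 uM. SteadyGlo luminescence gave expression; GF-AFC fluorescence gave viability.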
TGFb inhibitor = TGF-b pathway inhibition; 410,000 tested, 1.2% active; Potency, µM (series often up to 46.1 µM), actives largely listed as inhibitors; HepG2 CAGA-GFP TGF-b/SMAD3 reporter, GFP fluorescence, 18 h; TGF-beta stimulated, 500 pg/mL final; further: nearly all actives have a fitted effect of over 65% in size
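HEPG2 CAGA-GFP cells (1000/well, DMEM with 1% FBS) were pre-incubated 2 h at 37 degrees C, given compound by pin tool, then stimulated with TGF-beta at 500 pg/mL final for 18 h before per-cell GFP fluorescence imaging.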
HepG2 tox-1 = HepG2 cytotoxicity, counter-screen for TGF-b inhibitors; HepG2 CAGA-GFP viability, ATP luminescence, 18 h; Potency, µM (titrated, usually from 46.1 µM), hits mostly cytotoxic; 410,000 tested, 0.76% active; AID 588856
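CellTiter-Glo luminescence gave cytotoxicity after 18 hours at 37 degrees C. The cells were HepG2 CAGA-GFP in 1% FBS DMEM, stimulated with 500 pg/mL TGF-beta after compound addition. %Activity was normalised to no-cell wells (complete cell-killing) and DMSO (no toxicity), and curves were fitted and classified.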
TGFb CAGA inh = confirmation of TGF-b signaling inhibitors in HepG2 reporter cells | shares compounds with TGFb inhibitor | HepG2 CAGA-GFP TGF-b reporter, GFP fluorescence, 18 h; cells stimulated with TGF-beta, 500 pg/mL | Potency, µM (top dose mostly 46.1 µM), hits mostly inhibitors | 1,600 tested, 63% active; further: nearly all actives have a fitted effect of over 65% in size
HepG2 tox-2 = HepG2 cytotoxicity, TGF-b inhibitor counterscreen. shares compounds with TGFb inhibitor. HepG2 CAGA-GFP viability, ATP luminescence, 18 h; cells stimulated with TGF-beta, 500 pg/mL. Potency, µM (doses to about 46.1 µM), most hits filed as inhibitors. 1,600 tested, 27% active; further: nearly all actives have a fitted effect of over 70% in size
CCL64 TGFb inh = orthogonal confirmation of TGF-b inhibitors in CCL64 cells; shares compounds with TGFb inhibitor; CCL64 CAGA-GFP reporter, TGF-b stimulated, GFP fluorescence, 18 h; Potency, µM (series often up to 46.1 µM), hits mostly inhibitors; 1,600 tested, 41% active; further: nearly all actives have a fitted effect of over 65% in size
TGFb COP inh = blocks TGF-b signaling in HepG2 COP reporter | 1,600 tested, 3% active | HepG2 COP-GFP TGF-b reporter, GFP fluorescence, 18 h; cells stimulated by added recombinant TGF-beta | shares compounds with TGFb inhibitor | Potency, µM (top dose mostly 46.1 µM), actives largely listed as inhibitors; further: nearly all actives have a fitted effect of over 70% in size
Numbers stand for hits; ! = repeats disagree. An excerpt weighted towards active compounds, which were near 2.3% of everything screened. The call rests on the fitted dose curve; in most records, active means well fitted curve in the direction sought with a large enough effect; inconclusive means small, poorly fitted or top-dose-only effect, or another doubt; inactive means no such curve, though single readings can be large; an effect the other way counts as inactive or inconclusive.

`O=C(c1ccc(Cl)cc1)C(CN1CCCCC1)c1ccccc1` (stereo not drawn) gave ATXN2 expr inh inconclusive, TGFb inhibitor 5.6µM, HepG2 tox-1 5.6µM, TGFb CAGA inh 13µM, HepG2 tox-2 18µM, CCL64 TGFb inh 2.3µM and TGFb COP inh inconclusive.
Cc1ccc(CN2CCOc3ccc(CN4CCC(O)(c5cccnc5)CC4)cc3C2)cc1C was read as S2 tox inactive.
CCc1ccc(-c2cc(C)no2)cc1S(=O)(=O)N1CCCN(Cc2ccc(F)cc2)C1 was read as S2 tox inactive, ATXN2 expr inh inactive, TGFb inhibitor 10µM, HepG2 tox-1 inactive, TGFb CAGA inh inconclusive, HepG2 tox-2 inconclusive, CCL64 TGFb inh inconclusive and TGFb COP inh inactive.
Screening O=Cc1cn(CC(=O)Nc2ccc3c(c2)OCO3)c2ccccc12 returned S2 tox inconclusive, ATXN2 expr inh inactive, TGFb inhibitor 7.1µM, HepG2 tox-1 inactive, TGFb CAGA inh 8.2µM, HepG2 tox-2 3.3µM, CCL64 TGFb inh inactive and TGFb COP inh inactive.
Screening CSc1nc(C(=O)N2CCOc3ccc(CN4CCN(Cc5ccccn5)CC4)cc3C2)cs1 returned S2 tox inactive.
For Fc1ccc(CNc2nc(-c3ccccc3)nc3ccccc23)cc1 the results were S2 tox inactive, ATXN2 expr inh inactive, TGFb inhibitor 18µM, HepG2 tox-1 inactive, TGFb CAGA inh inconclusive, HepG2 tox-2 inconclusive, CCL64 TGFb inh inconclusive and TGFb COP inh inactive.
For Cc1c(C(=O)N/N=C/c2ccc(N(C)C)cc2)[nH]c2ccc(Cl)cc12 the results were S2 tox inconclusive, ATXN2 expr inh inactive, TGFb inhibitor 4.5µM, HepG2 tox-1 inactive, TGFb CAGA inh 2.3µM, HepG2 tox-2 inactive, CCL64 TGFb inh inconclusive and TGFb COP inh inactive.
CN(C)c1cccc(/C=C(\C#N)c2ccccc2)c1 was read as S2 tox inactive, TGFb inhibitor 12.6µM, HepG2 tox-1 inactive, TGFb CAGA inh inconclusive, HepG2 tox-2 inactive, CCL64 TGFb inh inconclusive and TGFb COP inh inactive.
Screening COCCOCC(OC)OC returned S2 tox inactive and ATXN2 expr inh inactive.
CC1(C(=O)NCC2CCCCC2)CCN1C(=O)Cc1ccc(-c2ccccc2)cc1 (stereo not drawn) was read as S2 tox inactive, ATXN2 expr inh inactive, TGFb inhibitor inconclusive, HepG2 tox-1 inactive, TGFb CAGA inh inactive, HepG2 tox-2 inactive, CCL64 TGFb inh inconclusive and TGFb COP inh inactive.
Nc1c2ccccc2nc2ccccc12 was read as ATXN2 expr inh 5µM, TGFb inhibitor 7.9µM, HepG2 tox-1 inactive, TGFb CAGA inh 9.2µM, HepG2 tox-2 12µM, CCL64 TGFb inh 13µM and TGFb COP inh inactive.
Screening C=C(C(=O)c1ccccc1)C(CC(=O)c1ccccc1)c1ccccc1 (stereo not drawn) returned S2 tox inconclusive, ATXN2 expr inh 25.1µM, TGFb inhibitor 12.6µM, HepG2 tox-1 inactive, TGFb CAGA inh 9.2µM, HepG2 tox-2 10.3µM, CCL64 TGFb inh 9.2µM and TGFb COP inh inactive.
Screening O=C(C=Cc1cccnc1)NCCCCC1CCN(C(=O)c2ccccc2)CC1 returned ATXN2 expr inh inactive.
For c1ccc(Nc2nc(-c3ccccc3)nc3ccccc23)cc1 the results were S2 tox inactive, ATXN2 expr inh inactive, TGFb inhibitor inactive, HepG2 tox-1 inactive, TGFb CAGA inh inconclusive, HepG2 tox-2 inconclusive, CCL64 TGFb inh inconclusive and TGFb COP inh inactive.
Screening COc1cccc(-c2cnc3c(NC=O)cc(-c4ccc(OC)cc4OC)cn23)c1 returned S2 tox inconclusive, ATXN2 expr inh inactive, TGFb inhibitor 4.5µM, HepG2 tox-1 inactive, TGFb CAGA inh 4.1µM, HepG2 tox-2 inactive, CCL64 TGFb inh 3.3µM and TGFb COP inh inactive.
CC1(C)S[C@@H]2[C@H](NC(=O)C(c3ccccc3)S(=O)(=O)O)C(=O)N2[C@H]1C(=O)O (stereo partly drawn) was read as S2 tox inactive and ATXN2 expr inh inactive.
For Cc1cccc(N2CCN(C(=O)c3c(C)nn(Cc4ccccc4Cl)c3C)CC2)c1C the results were S2 tox inactive, ATXN2 expr inh inactive, TGFb inhibitor 20µM, HepG2 tox-1 inactive, TGFb CAGA inh 10.3µM, HepG2 tox-2 inconclusive, CCL64 TGFb inh inconclusive and TGFb COP inh inactive.
Screening CCN1C(=O)[C@@H]2[C@@H]3CN(S(=O)(=O)c4ccc(C)cc4)[C@@H](c4ccccc4)[C@@H]3C(=O)C[C@@H]2C1=O returned S2 tox inactive, ATXN2 expr inh inactive, TGFb inhibitor inactive and HepG2 tox-1 inactive.
Screening Cc1ccc(S(=O)(=O)c2nc(-c3cccs3)oc2SC(C)C)cc1 returned S2 tox inconclusive, ATXN2 expr inh inactive, TGFb inhibitor inconclusive and HepG2 tox-1 inactive.
Cc1cc(C(=O)NCCN2Cc3ccccc3OC(c3ccccc3F)C2)no1 (stereo not drawn) was read as S2 tox inactive.
For Cc1onc(-c2c(F)cccc2Cl)c1C(=O)Nc1nnc(C(F)(F)F)s1 the results were S2 tox inconclusive, ATXN2 expr inh inconclusive, TGFb inhibitor 18µM, HepG2 tox-1 inactive, TGFb CAGA inh 21µM, HepG2 tox-2 inconclusive, CCL64 TGFb inh inconclusive and TGFb COP inh inactive.
Screening CC1=C(Nc2ccc(C(=O)O)cc2)C(=O)c2ccccc2C1=O returned S2 tox inconclusive, ATXN2 expr inh inactive, TGFb inhibitor 7.94µM, HepG2 tox-1 inactive, TGFb CAGA inh 14.6µM, HepG2 tox-2 inconclusive, CCL64 TGFb inh inactive and TGFb COP inh inactive.
`Cc1c(C(=O)OCC(C)C)[nH]c2c1C(=O)CC(c1ccco1)C2` (stereo not drawn) gave S2 tox inconclusive, ATXN2 expr inh inactive, TGFb inhibitor inconclusive, HepG2 tox-1 inactive, TGFb CAGA inh 9.2µM, HepG2 tox-2 inactive, CCL64 TGFb inh 8.2µM and TGFb COP inh inactive.
